Pol iota inh = blocks human DNA polymerase iota activity | AID 588590 | Pol iota fluorescent replication assay, 10 min | Potency, µM (titrated, usually from 115 µM), inactives show top-dose activity, negative = inhibition, hits mostly inhibitors | hit rate 1% among 390,000; note: potency is the fitted concentration of half-maximal effect
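Fluorescent replication assay read twice, at 0 min and 10 min after adding 50 nM (final) substrate. Enzyme (10 nM) and compounds were first incubated 15 min at room temperature; enzyme-free buffer wells were negative controls.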
WRN helicase inh-1 = inhibitors of human WRN helicase; Q14191; WRN helicase unwinding, fluorescent forked duplex, kinetic; Potency, µM (doses to about 114 µM), inactives show at the top dose activity change, negative = inhibition, actives largely listed as inhibitors; hit rate 0.46% among 360,000; AID 651768; note: potency is the fitted concentration of half-maximal effect; % is set by controls: 0 for no effect and ±100 for the full control effect; nearly all actives have a fitted effect of over 55% in size
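Primary qHTS, 1536-well format. 20 nM WRN + compound, 15 min RT; start with 100 nM forked fluorophore/quencher duplex, 2 mM ATP (final); kinetic read ex 525/em 598 nm.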
Pol eta inh-1 = DNA polymerase eta (human) inhibition. hit rate 1.2% among 390,000. recombinant Pol eta, fluorescent DNA replication assay. Potency, µM (doses to about 114 µM), for inactives: top-dose activity change, negative = inhibition, usual class: inhibitors. Q9Y253; note: potency is the fitted concentration of half-maximal effect; % is set by controls: 0 for no effect and ±100 for the full control effect
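Fluorescent replication assay: 50 nM final substrate added after a 15 min room-temperature compound preincubation with 10 nM enzyme. Signal taken at 0 min and again at 10 min.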
POLB inh = inhibitors of human DNA polymerase beta | Pol beta primer extension/strand displacement, fluorescence kinetic | Potency, µM (titrated, usually from 114 µM), inactives show at the highest dose activity change, negative = inhibition, usual class: inhibitors | hit rate 1.3% among 340,000 | AID 485314; note: potency is the fitted concentration of half-maximal effect; % is set by controls: 0 for no effect and ±100 for the full control effect
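Curves were derived by four-parameter Hill fits of normalized qHTS data. The kinetic fluorescent primer-extension read was taken at 0 and 10 min after 50 nM substrate, following a 15 min room-temperature preincubation of 10 nM enzyme with compounds.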
Pol kappa inh-1 = inhibitors of human DNA polymerase kappa; purified Pol kappa, fluorescent DNA synthesis assay, 10 min; AID 588579; hit rate 0.53% among 400,000; Potency, µM (top dose mostly 107 µM), inactives show at the top dose activity, negative = inhibition, most hits filed as inhibitors; note: potency is the fitted concentration of half-maximal effect; % is set by controls: 0 for no effect and ±100 for the full control effect
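Fluorescent qHTS in 1536-well format: enzyme (10 nM) and compound sat 15 min at room temperature before 50 nM substrate (final) was added. Signal taken at 0 and 10 min; no-enzyme buffer wells were negative controls.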
PI5P4K alpha inh = PI5P4K alpha (human) kinase inhibition; P48426; PI5P4Kalpha enzyme, ADP-Glo luminescence, 60 min; stronger effect = lower value; max response, %; hit rate 1.2% among 330,000; active = max response of -50% or lower; inconclusive = between -30% and -50%; inactive = -30% or higher; note: value at the top dose of about 77 µM; % is set by controls: 0 for no effect and ±100 for the full control effect
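PI5P4Kalpha ADP-Glo assay; 5 microM ATP final; 60 min RT reaction; HEPES pH 7.4/EGTA/CHAPS, 5% DMSO; controls lacking substrate or enzyme; luminescent end-point.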
TbPGK inh = TbPGK inhibition, hit validation | shares compounds with Pol kappa inh-1 | TbPGK coupled GAPDH assay, Kinase-Glo luminescence | Potency, µM (top dose mostly 57.5 µM), without a hit: at the top dose activity change, negative = inhibition, usual class: inhibitors | hit rate 79% among 500 | AID 686980; note: potency is the fitted concentration of half-maximal effect; % is set by controls: 0 for no effect and ±100 for the full control effect; nearly all actives have a fitted effect of over 65% in size
Pol iota confirm = Human Pol iota inhibitor confirmatory assay | shares compounds with Pol kappa inh-1 | hit rate 77% among 1,500 | Potency, µM, most hits filed as inhibitors | Pol iota primer extension, TAMRA/BHQ fluorescence | AID 720496; note: potency is the fitted concentration of half-maximal effect
Pol kappa inh-2 = Pol kappa (human) inhibition, cherry-pick confirmation; shares compounds with Pol eta inh-1; purified Pol-kappa, fluorescent strand-displacement substrate; Potency, µM, hits mostly inhibitors; hit rate 76% among 920; note: potency is the fitted concentration of half-maximal effect
Pol eta inh-2 = Pol eta (human) inhibition, cherry-pick confirmation; hit rate 64% among 2,600; shares compounds with Pol eta inh-1; AID 720502; Potency, µM, hits mostly inhibitors; Pol eta primer extension, TAMRA/BHQ fluorescence, 10 min; note: potency is the fitted concentration of half-maximal effect
WRN helicase inh-2 = confirmation of human WRN helicase inhibitors | shares compounds with WRN helicase inh-1 | WRN helicase DNA unwinding, fluorescence kinetic | Potency, µM (highest dose often 57.1 µM), for the others: at the highest dose activity, negative = inhibition, hits mostly inhibitors | hit rate 63% among 610; note: potency is the fitted concentration of half-maximal effect; nearly all actives have a fitted effect of over 65% in size
TO DNA binding = DNA binding via thiazole orange displacement; shares compounds with WRN helicase inh-1; thiazole orange DNA binding displacement, fluorescence; Potency, µM (top dose mostly 57.1 µM), without a hit: at the top dose activity change, negative = inhibition, actives largely listed as inhibitors; hit rate 10% among 610;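 note: drop in dye fluorescence marks compound binding to DNA; potency is the fitted concentration of half-maximal effect; % is set by controls: 0 for no effect and ±100 for the full control effect; nearly all actives have a fitted effect of over 60% in size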
BLM counter = BLM helicase inhibition, WRN selectivity check | shares compounds with WRN helicase inh-1 | Recombinant BLM helicase DNA unwinding, red fluorescence | Potency, µM (series often up to 57.1 µM), inactives show at the top dose activity change, negative = inhibition, usual class: inhibitors | hit rate 60% among 610 | AID 720503; note: potency is the fitted concentration of half-maximal effect; nearly all actives have a fitted effect of over 60% in size
Target sequence (P54132 whole entry, looked up): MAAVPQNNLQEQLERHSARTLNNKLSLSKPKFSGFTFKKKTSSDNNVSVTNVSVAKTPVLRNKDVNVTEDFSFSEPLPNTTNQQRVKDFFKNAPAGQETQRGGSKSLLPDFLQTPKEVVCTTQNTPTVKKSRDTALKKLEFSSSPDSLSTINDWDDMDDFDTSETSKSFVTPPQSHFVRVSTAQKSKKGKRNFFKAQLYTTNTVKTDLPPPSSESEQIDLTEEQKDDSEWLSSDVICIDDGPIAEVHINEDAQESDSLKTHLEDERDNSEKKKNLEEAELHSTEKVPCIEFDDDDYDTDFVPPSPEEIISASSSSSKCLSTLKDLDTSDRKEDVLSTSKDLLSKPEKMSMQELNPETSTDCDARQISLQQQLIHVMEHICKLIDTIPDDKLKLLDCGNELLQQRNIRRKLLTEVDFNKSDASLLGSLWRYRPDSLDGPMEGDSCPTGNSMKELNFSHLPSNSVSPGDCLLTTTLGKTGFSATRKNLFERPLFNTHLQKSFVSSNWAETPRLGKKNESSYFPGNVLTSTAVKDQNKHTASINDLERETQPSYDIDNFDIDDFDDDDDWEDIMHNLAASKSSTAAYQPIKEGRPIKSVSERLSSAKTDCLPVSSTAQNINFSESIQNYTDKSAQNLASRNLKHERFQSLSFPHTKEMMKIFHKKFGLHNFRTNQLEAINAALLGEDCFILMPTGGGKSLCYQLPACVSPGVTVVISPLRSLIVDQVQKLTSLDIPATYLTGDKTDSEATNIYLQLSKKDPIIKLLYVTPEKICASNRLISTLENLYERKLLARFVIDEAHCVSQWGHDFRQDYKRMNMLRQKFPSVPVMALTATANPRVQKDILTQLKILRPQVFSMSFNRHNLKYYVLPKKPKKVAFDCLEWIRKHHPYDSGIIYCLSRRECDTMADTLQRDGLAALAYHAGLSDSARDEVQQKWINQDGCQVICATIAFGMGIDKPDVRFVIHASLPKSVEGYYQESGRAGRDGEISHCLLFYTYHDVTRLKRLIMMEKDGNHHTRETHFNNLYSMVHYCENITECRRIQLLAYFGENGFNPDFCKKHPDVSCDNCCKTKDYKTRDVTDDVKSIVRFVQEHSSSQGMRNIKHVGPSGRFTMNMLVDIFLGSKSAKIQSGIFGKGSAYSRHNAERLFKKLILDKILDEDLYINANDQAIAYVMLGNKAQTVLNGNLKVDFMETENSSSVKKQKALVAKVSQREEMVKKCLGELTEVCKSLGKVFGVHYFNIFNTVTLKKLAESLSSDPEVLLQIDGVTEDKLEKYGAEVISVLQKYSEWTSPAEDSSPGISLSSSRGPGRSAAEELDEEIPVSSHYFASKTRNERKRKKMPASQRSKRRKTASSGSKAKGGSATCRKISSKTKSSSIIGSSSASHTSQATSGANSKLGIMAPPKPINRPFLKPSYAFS
An asterisk follows results filed as active; [ ] = remark or other dose. The list is not random: actives were taken first. Their share in the collection is about 2.8%. Unless noted, calls come from the whole dose curve; as a rule, active = well fitted curve in the direction sought with a large enough effect; inconclusive = small, poorly fitted or top-dose-only effect, or another doubt; inactive = no such curve, though single readings can be large; an effect the other way counts as inactive or inconclusive.

How did CCc1nnc(NC(=O)c2sc3nc4cc(C)ccc4cc3c2N)s1 do in these assays?
Pol iota inh: 11%; WRN helicase inh-1: 11µM*; Pol eta inh-1: 89µM*; POLB inh: 3%; Pol kappa inh-1: -20%; Pol iota confirm: 42*; Pol eta inh-2: 67*; WRN helicase inh-2: 6.8µM*; TO DNA binding: 22µM*; BLM counter: inconclusive

Results for CCN(CCC(=O)O)c1ccccc1 ?
Pol iota inh: -4%; WRN helicase inh-1: 7%; Pol eta inh-1: 1%; POLB inh: 6%; Pol kappa inh-1: 10%; PI5P4K alpha inh: 2

What do the screens show for `N#C/C(=C\c1ccc(-c2cc(Cl)ccc2Cl)o1)C(=O)Nc1ccccc1C(=O)O`?
Pol iota inh: inconclusive; Pol eta inh-1: 40µM*; POLB inh: inconclusive; Pol kappa inh-1: inconclusive; Pol iota confirm: 75*; Pol kappa inh-2: 11*; Pol eta inh-2: inconclusive; WRN helicase inh-2: 17µM*; TO DNA binding: 11µM*; BLM counter: 3µM*

Results for NC(=O)c1ccc(N=Nc2c(O)c3ccccc3[nH]c2=O)cc1 ?
POLB inh: 33%

Results for O=C(NCc1cccc(CNC(=O)C(=O)NCc2ccco2)c1)C(=O)NCc1ccco1 ?
Pol iota inh: inconclusive; WRN helicase inh-1: inconclusive; Pol eta inh-1: 28µM*; POLB inh: 22µM*; Pol kappa inh-1: -60%; PI5P4K alpha inh: -53*; Pol iota confirm: 67*; Pol kappa inh-2: inconclusive; Pol eta inh-2: 76*

How did CCN1C(=O)[C@H]2[C@@H](c3ccc(-c4ccccc4)cc3)N[C@@](CC(C)C)(C(=O)OC)[C@H]2C1=O do in these assays?
Pol iota inh: 11%; WRN helicase inh-1: 0%; Pol eta inh-1: -6%; Pol kappa inh-1: 2%; PI5P4K alpha inh: 6

What do the screens show for `COc1cc(/C=N/N=C2/NC(=O)C(CC(=O)O)S2)ccc1OCc1ccc(Cl)cc1` (stereo unspecified)?
Pol iota inh: 0%; WRN helicase inh-1: -12%; Pol eta inh-1: inconclusive; POLB inh: -2%; Pol kappa inh-1: 0%; PI5P4K alpha inh: -9

How did O=C(O)C1=C[C@@H](c2ccccc2)C[C@@H](OCc2ccc(CO)cc2)O1 do in these assays?
Pol iota inh: -3%; WRN helicase inh-1: -2%; Pol eta inh-1: -5%; POLB inh: -4%; Pol kappa inh-1: -8%; PI5P4K alpha inh: -1

Results for N#CNC(=O)c1ccc(-n2cccc2/C=C2\NC(=O)N(CC(=O)Nc3ccc(Cl)cc3)C2=O)cc1 ?
Pol iota confirm: 6.7*; Pol kappa inh-2: 4.7*; Pol eta inh-2: inconclusive; WRN helicase inh-2: 4.3µM*; TO DNA binding: inconclusive; BLM counter: 0.96µM*

Results for CCN(CC)c1ccc2c(c1)oc(=O)c1c(Cl)cc(=O)oc12 ?
Pol iota inh: 14µM*; WRN helicase inh-1: -9%[57.1 µM]; Pol eta inh-1: 14µM*; POLB inh: -15%; Pol kappa inh-1: inconclusive; PI5P4K alpha inh: -9; Pol iota confirm: inconclusive; Pol eta inh-2: inconclusive

What do the screens show for `Cc1ccc(C(=O)Nc2ccc(-c3nc4ccccc4[nH]3)cc2)cc1Br`?
Pol iota confirm: 67*; Pol eta inh-2: inconclusive

What do the screens show for `O=C(Cn1nc(-c2ccccc2)c2ccccc2c1=O)Nc1ccc(F)cc1`?
Pol iota inh: 50%; WRN helicase inh-1: inconclusive; Pol eta inh-1: -13%; POLB inh: 15%; Pol kappa inh-1: -13%; PI5P4K alpha inh: 5

How did CCOc1ccc(CCNC(=O)C2CCN(c3ncnc4c3nc3n4CCCCC3)CC2)cc1 do in these assays?
Pol iota inh: 16%; Pol eta inh-1: -6%; POLB inh: 0%; Pol kappa inh-1: -15%

Results for NS(=O)(=O)c1ccc(N=Nc2ccc(=O)[nH]c2O)cc1 ?
Pol iota inh: inconclusive; WRN helicase inh-1: 50µM*; Pol eta inh-1: 10µM*; POLB inh: 6.3µM*; Pol kappa inh-1: inconclusive; PI5P4K alpha inh: -80*; TbPGK inh: 5.2µM*; Pol iota confirm: 38*; Pol kappa inh-2: 15*; Pol eta inh-2: inconclusive

What do the screens show for `O=C(COC(=O)C1CC2C=CC1C2)Nc1ccc([N+](=O)[O-])cc1` (stereo unspecified)?
Pol iota inh: -15%; WRN helicase inh-1: 4%; Pol eta inh-1: -21%; Pol kappa inh-1: -11%; PI5P4K alpha inh: 1

What do the screens show for `O=c1oc(-c2ccccc2)nc2ccsc12`?
Pol iota inh: 20%; WRN helicase inh-1: 0%; Pol eta inh-1: inconclusive; POLB inh: 7%; Pol kappa inh-1: -10%; PI5P4K alpha inh: -2

Results for N#CNC(=O)c1ccc(-n2cccc2/C=C2\NC(=O)N(CC(=O)Nc3cccc(F)c3)C2=O)cc1 ?
Pol iota confirm: 30*; Pol kappa inh-2: 13*; Pol eta inh-2: 43*; WRN helicase inh-2: 11µM*; TO DNA binding: 9.6µM*; BLM counter: 4.8µM*

How did CCCC[C@]12Cc3cc(C#N)ccc3C(O1)c1c(cc(-c3ccccc3)oc1=O)O2 do in these assays?
POLB inh: 3%[22.9 µM]

Screening results from PubChem BioAssay.
